Data published in ChEMBL document CHEMBL1157539, “Thousands of chemical starting points for antimalarial lead identification” (Nature, 2010).

Legend:
Assay type in all cases: functional
[1] = test system: Plasmodium falciparum; test: GSK_TCMDC: Inhibition of Plasmodium falciparum 3D7 in whole red blood cells, using parasite LDH activity as an index of growth. Test compounds present at 2uM
[2] = test system: Plasmodium falciparum; test: GSK_TCMDC: Inhibition of Plasmodium falciparum Dd2 in whole red blood cells, using parasite LDH activity as an index of growth. Test compounds present at 2uM
[3] = test system: HepG2; test: GSK_TCMDC: Percent inhibition of human HepG2 cell line. Test compounds present at 10uM.

SMILES | Inhibition [1] [%] | Inhibition [2] [%] | Inhibition [3] [%]
CCCCCN1CCCC1CNS(=O)(=O)c1cccc(C(=O)Nc2cccc(C#N)c2)c1.O=C(O)C(F)(F)F (stereo not given) | 90 | 7 | 19
[O-][S+]1c2ccccc2Sc2ccccc21 | 99 | 0 | 48
COc1ccc(-c2ccccc2OCCCNc2nc(NCCc3ccc(O)cc3)nc(N3CCNCC3)n2)cc1.O=C(O)C(F)(F)F | 99 | 3 | 36
c1ccc(CNc2cc(-c3ccccn3)nc(-c3ccccn3)n2)cc1 | 84 | 89 | 88
COc1cccc(-c2cnc(N)c(-c3nc4cc(Cl)c(F)cc4[nH]3)c2)c1 | 100 | 26 | 37
Cc1cccc2nc(-c3ccc(-c4ccc(CNCc5ccccc5)cc4)s3)[nH]c12.O=C(O)C(F)(F)F | 100 | 87 | 22
CCN(CC)CCN(Cc1ccc(-c2ccc(C(F)(F)F)cc2)cc1)C(=O)Cn1c(CCc2ccc(F)c(F)c2F)nc(=O)c2ccc(F)cc21.O=C(O)C(O)C(O)C(=O)O | 98 | 46 | 19
COC(=O)CCCCCOc1cc(Cc2cnc(N)nc2N)cc(OC)c1OC | 90 | 0 | 0
Cc1ccc(F)cc1S(=O)(=O)N1CCCCC(c2ccc(C(F)(F)F)cc2)=N1 | 82 | 75 | 8
N=C(Nc1ccccc1)Nc1cccc(Cc2ccc([N+](=O)[O-])cc2)n1 | 96 | 19 | 28
